Drawing on the supplement of paper PMC9950053, this text covers startle for 40 molecules.

Where a name gives a salt, the structure may show the parent alone.

The subject of the test is Danio rerio larvae (5 dpf). Put plainly: startle (activity period 16 minus period 15, 20-s interval sound) minus DMSO control (percentage points); higher = stronger startle response than DMSO larvae. Particulars: 10 µM; exposure time: 3 h pre-incubation + 3 h imaging. The method, then:
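Wild-type 5 dpf zebrafish larvae (n=48 per drug, 96-well plates, 28.5 °C) were exposed to Tocris FDA-approved library compounds at 10 µM (0.1% DMSO) for 3 h before and 3 h during imaging. Images were taken every 6 s during visual (moving coloured lines) and acoustic stimuli, and larvae were tracked with the DeepLabCut-based Z-LaP Tracker. Each behavioural measure is the treated-group mean minus the DMSO vehicle control mean (n=844), in percentage points. This mapping covers compounds with 4-character plate codes.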
Regarding `COc1c(C)c2c(c(O)c1C/C=C(\C)CCC(=O)OCCN1CCOCC1)C(=O)OC2` [Mycophenolate mofetil], the startle amounted to 3.22.

Regarding `CN1CCN2c3ncccc3Cc3ccccc3C2C1` (stereo not given) [Mirtazapine], the startle is -6.05.

In the case of `CN(CCOc1ccc(CC2SC(=O)NC2=O)cc1)c1ccccn1` (stereo not given) [Rosiglitazone], the startle is -1.31.

As for `C#C[C@]1(O)CC[C@H]2[C@@H]3CCC4=CC(=O)CC[C@@H]4[C@H]3CC[C@@]21CC` [Levonorgestrel], the startle was -4.23.

Turning to `CC1=Nc2ccc(Cl)cc2S(=O)(=O)N1` [Diazoxide], the startle is -4.34.

`CCCCc1nc(Cl)c(CO)n1Cc1ccc(-c2ccccc2-c2nnn[nH]2)cc1` [Losartan potassium]: the startle is -0.225.

Turning to `Cn1cnc([N+](=O)[O-])c1Sc1ncnc2[nH]cnc12` [Azathioprine], the startle was -0.818.

On to `CC(c1cc2ccccc2s1)N(O)C(N)=O` (stereo not given) [Zileuton], for which the startle is -0.862.

On to `C[C@H]1C[C@@H]2[C@H]([C@@H](O)C[C@@]3(C)[C@H]2CC[C@]3(O)C(=O)CO)[C@@]2(C)C=CC(=O)C=C12` [Methylprednisolone], for which the startle amounted to 0.408.

As for `CCc1ccc(CCOc2ccc(CC3SC(=O)NC3=O)cc2)nc1` (stereo not given) [Pioglitazone hydrochloride], the startle is -4.69.

`CC(C)c1ccc2oc3nc(N)c(C(=O)O)cc3c(=O)c2c1` [Amlexanox]: the startle turned out to be 2.27.

`O=C(Nc1c(Cl)cncc1Cl)c1ccc(OC(F)F)c(OCC2CC2)c1` [Roflumilast]: the startle was 3.93.

Take `CNC(=O)c1ccccc1Sc1ccc2c(/C=C/c3ccccn3)n[nH]c2c1` [Axitinib]: the startle was -7.2.

Turning to `Cc1ccsc1C(=CCCN1CCC[C@@H](C(=O)O)C1)c1sccc1C` [Tiagabine hydrochloride], the startle stood at 7.31.

For `CC(C)(C(=O)c1cccnc1)c1cccnc1` [Metyrapone], the startle was -0.289.

Take `Cc1ccccc1C(=O)Nc1ccc(C(=O)N2CCCC(O)c3cc(Cl)ccc32)c(C)c1` (stereo not given) [Tolvaptan]: the startle was determined as 4.33.

`Cc1nc(Nc2ncc(C(=O)Nc3c(C)cccc3Cl)s2)cc(N2CCN(CCO)CC2)n1` [Dasatinib]: the startle is -0.00442.

Turning to `CC(C)[C@H]1CC[C@H](C(=O)N[C@H](Cc2ccccc2)C(=O)O)CC1` [Nateglinide], the startle came to 3.17.

For the molecule `C[C@]12CCC(=O)C=C1CC[C@@H]1[C@@H]2[C@@H](O)C[C@@]2(C)[C@H]1CC[C@]2(O)C(=O)CO` [Hydrocortisone], the startle amounted to 0.463.

On to `CC1(C)O[C@@H]2[C@@H](CO[C@@]3(COS(N)(=O)=O)OC(C)(C)O[C@@H]23)O1` [Topiramate], for which the startle is -0.863.

`CC(=O)O[C@H]1C(=O)[C@@]2(C)[C@H]([C@H](OC(=O)c3ccccc3)[C@]3(O)C[C@H](OC(=O)[C@H](O)[C@@H](NC(=O)c4ccccc4)c4ccccc4)C(C)=C1C3(C)C)[C@]1(OC(C)=O)CO[C@@H]1C[C@@H]2O` [Taxol]: the startle worked out at 1.37.

Regarding `CCCc1nc2c(C)cc(-c3nc4ccccc4n3C)cc2n1Cc1ccc(-c2ccccc2C(=O)O)cc1` [Telmisartan], the startle turned out to be 2.86.

With `COc1ccc(Cl)cc1C(=O)NCCc1ccc(S(=O)(=O)NC(=O)NC2CCCCC2)cc1` [Glibenclamide], the startle was 8.34.

As to `CCCCC1=NC2(CCCC2)C(=O)N1Cc1ccc(-c2ccccc2-c2nnn[nH]2)cc1` [Irbesartan], the startle amounted to 3.4.

Regarding `O=c1[nH]c(=O)n([C@H]2C[C@H](O)[C@@H](CO)O2)cc1C(F)(F)F` [Trifluorothymidine], the startle was 1.59.

As for `CC(C)Nc1cccnc1N1CCN(C(=O)c2cc3cc(NS(C)(=O)=O)ccc3[nH]2)CC1` [Delavirdine mesylate], the startle was -4.71.

Consider `CC1CNc2c(cccc2S(=O)(=O)N[C@@H](CCCNC(=N)N)C(=O)N2CC[C@@H](C)C[C@@H]2C(=O)O)C1` (stereo not given in full) [Argatroban], for which the startle stood at 2.82.

For `Nc1nc(Cl)nc2c1ncn2[C@@H]1O[C@H](CO)[C@@H](O)[C@@H]1F` [Clofarabine], the startle worked out at 5.12.

On to `C[C@@H](O[C@H]1OCCN(Cc2n[nH]c(=O)[nH]2)[C@H]1c1ccc(F)cc1)c1cc(C(F)(F)F)cc(C(F)(F)F)c1` [Aprepitant], for which the startle is -6.24.

As for `CS(=O)(=O)CCNCc1ccc(-c2ccc3ncnc(Nc4ccc(OCc5cccc(F)c5)c(Cl)c4)c3c2)o1` [Lapatinib], the startle is -0.148.

Turning to `COc1ccc(C[C@@H](C)NC[C@H](O)c2ccc(O)c(NC=O)c2)cc1` [Arformoterol tartrate], the startle was -8.08.

For `C=C1[C@H](CO)[C@@H](O)C[C@@H]1n1cnc2c(=O)[nH]c(N)nc21` [Entecavir], the startle came to 3.99.

As to `CCOc1nc2cccc(C(=O)O)c2n1Cc1ccc(-c2ccccc2-c2noc(=O)[nH]2)cc1` [Azilsartan], the startle stood at 3.25.

Turning to `CCOc1cc(CC(=O)N[C@@H](CC(C)C)c2ccccc2N2CCCCC2)ccc1C(=O)O` [Repaglinide], the startle was -4.11.

On to `CCCc1nc(C(C)(C)O)c(C(=O)O)n1Cc1ccc(-c2ccccc2-c2nnn[nH]2)cc1` [Olmesartan], for which the startle turned out to be 8.5.

Turning to `CC(=O)O[C@]1(C(C)=O)CC[C@H]2[C@@H]3C=C(C)C4=CC(=O)CC[C@]4(C)[C@H]3CC[C@@]21C` [Megestrol Acetate], the startle is -12.5.

For the molecule `CC(C)CN(C[C@@H](O)[C@H](Cc1ccccc1)NC(=O)O[C@H]1CO[C@H]2OCC[C@H]21)S(=O)(=O)c1ccc(N)cc1` [Darunavir], the startle was -0.93.

For `NC(=O)N1c2ccccc2C=Cc2ccccc21` [Carbamazepine], the startle was determined as 3.47.

For the molecule `Cc1nc(-c2ccc(OCC(C)C)c(C#N)c2)sc1C(=O)O` [Febuxostat], the startle amounted to 3.79.

As for `CN1CCN(CCCN2c3ccccc3Sc3ccc(Cl)cc32)CC1` [Prochlorperazine dimaleate], the startle was -8.12.
